High-throughput results: PubChem, National Center for Advancing Translational Sciences (NCATS)
A selection: hits, their analogues and other compounds. The true share with any hit is near 4.6%.
D1 potentiator: enhances dopamine response at the human D1 receptor | 360,000 tested, 0.036% active | potentiation, % at 10 µM | P21728 | AID 504651 | HEK293 TREx D1 cells, calcium flux, dopamine EC20 potentiation; in the data active = potentiation above about 30%; also: 0% is about no effect
D1 agonist: activates the human D1 dopamine receptor; P21728; HEK293 T-REx D1 cells, calcium flux, agonist mode; activation, % at 2 µM; 360,000 tested, 1% active; also: 0% is about no effect
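Agonism was scored from calcium flux recorded over 180 s (1 read/s) after pintool compound addition, following a 10-cycle baseline. Cells were inducible force-coupled HEK293 TREx D1, plated overnight at 30 C and loaded with no-wash calcium dye.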
TRHR PAM: TRH receptor (human) allosteric enhancement; P34981; TRHR cells, fluo-8 calcium fluorescence, EC20 TRH enhancement; enhancement, % at 2 µM; 360,000 tested, 0.66% active; AID 493056; in the data active = enhancement above about 30%; also: 0% is about no effect
Target sequence (P34981 whole entry, looked up): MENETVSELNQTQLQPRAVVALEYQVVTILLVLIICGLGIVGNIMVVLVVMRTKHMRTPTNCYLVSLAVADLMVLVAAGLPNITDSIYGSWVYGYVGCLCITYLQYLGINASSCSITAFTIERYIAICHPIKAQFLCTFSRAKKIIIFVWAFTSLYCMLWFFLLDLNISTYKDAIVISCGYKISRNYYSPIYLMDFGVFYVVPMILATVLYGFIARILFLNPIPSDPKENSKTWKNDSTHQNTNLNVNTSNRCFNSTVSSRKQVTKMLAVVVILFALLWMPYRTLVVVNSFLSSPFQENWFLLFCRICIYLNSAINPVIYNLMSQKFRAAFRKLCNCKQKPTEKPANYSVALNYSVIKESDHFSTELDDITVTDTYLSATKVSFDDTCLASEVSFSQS
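Enhancer read-out: after compound pinning and an initial kinetic agonist-mode read, an EC20 of TRH (10 nM final) was injected and fluo-8 calcium signal (Ex 480/Em 530) followed at 1 s/cycle for 100 cycles in TRHR-expressing cells.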
D1 antag: blocks dopamine activation of the human D1 receptor | P21728 | HEK293 TREx D1 cells, calcium flux, dopamine EC80; active compounds read low | activity change, negative = inhibition, % at 10 µM | 360,000 tested, 3.2% active | AID 504652; in the data active = activity change below about -30%; also: % is scaled to controls: 0 for no effect and ±100 for the full control effect
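Cells carrying a force-coupled, tetracycline-inducible human D1 receptor report calcium flux. Each well gets a 10 s baseline, compound with 180 s monitoring, then an EC80 dopamine stimulus with a second 180 s kinetic read.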
TRHR agonist: activates the human TRH receptor; P34981; TRHR cells, calcium flux fluo-8, FDSS agonist mode; activation, % at 2 µM; 360,000 tested, 0.18% active; also: 0% is about no effect
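Fluo-8-loaded TRHR cells; 10 s baseline, compound added, kinetic Ca2+ fluorescence read 1/s, agonist mode.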
The depositor's hits bear a star; . = no result shown; ! = not active in a repeat. Rule as the data show it, unless noted: active = activation above about 30%; inactive = the rest.

SMILES	D1 potentiator	D1 agonist	TRHR PAM	D1 antag	TRHR agonist
N#CCSc1nc2c(cc1C#N)CCCC2	-4	4	-1	-32*	-1
COc1cc2c3nnc(-c4ccccc4)c-3cn(Cc3ccccc3F)c2cc1OC	-16	0	-4	-28	2
CC(NCCCOc1cccc2ccccc12)c1ccccc1 (stereo not drawn)	2	39*	8	1	1
COC(=O)c1ccc(CSc2nc(C)nc3c2c(=O)n(C)c(=O)n3C)o1	-3	2	0	-39*	0
FC(F)Sc1ccc(NC(=S)NCc2ccccc2)cc1	-13	16	-3	-32*	1
O=C(N/N=C1/CCSC1)c1cc(Br)ccc1O	-9	14	2	-40*	1
O=C(CN1C(=O)S/C(=C\C=C\c2ccccc2)C1=O)N1CCOCC1	8	0	4	-40*	1
O=[N+]([O-])c1ccc(Cn2cc(-c3cccc(C(F)(F)F)c3)nn2)cc1	4	9	-11	9	-1
CCCCCCc1cc2cc(-c3nnc(-c4cccc(Cl)c4)o3)c(=O)oc2cc1O	-2	129*	-2	-2	72*
CCOC(=O)c1[nH]c(C)c(/C=N/O)c1C	-12	1	2	-56*	-1
Cc1ccc(Cl)cc1NC(=O)c1cc2ccccc2cc1O	-9	27	-11	-45*	4
CCOc1ccc(NC(=O)Cn2c(=O)n(-c3ccc(C)cc3)c(=O)c3cc(OC)c(OC)cc32)cc1	-1	0	5	4	-1
Cc1ccc(-n2ncc3c(NCCCN4CCOCC4)ncnc32)cc1C	0	-4	-8	-4	-1
Cc1ccc(-c2csc3nc(-c4ccncc4)[nH]c(=O)c23)cc1	-15	10	2	-34*	0
Cc1cccc(OCC(=O)Nc2ccccc2C(=O)OCc2cc(=O)n3nc(C)sc3n2)c1	1	1	1	2	1
CCn1c2ccccc2c2cc(CN3CCN(Cc4ccccc4Cl)CC3)ccc21	1	-1	3	-4	0
CN(C(=O)CSc1nc2ccccc2n1CC(=O)NCc1ccc(F)cc1)c1ccc(F)cc1	0	11	-6	-32*	5
Clc1ccc(CN2CCN(c3ncccn3)CC2)cc1	-1	7	-5	38	0
CCOC(=O)c1ccccc1NS(=O)(=O)c1ccc(N2CCCCS2(=O)=O)cc1	2	9	-4	-22	0
CC(=O)Oc1ccc(Cn2cnc3cc4ccccc4cc32)cc1	-10	11	4	-42*	1
Cc1cccn2c(=O)nc(SCC(=O)c3ccc(Cl)cc3)nc12	-7	0	1	-3	-2
CC(=O)Nc1cc(C(=O)NCc2ccc(F)cc2)ccc1Sc1ccc(C)cc1	-1	-3	5	-39*	-1
Cc1ccccc1Nc1nnc(-c2ccc(C)c(S(=O)(=O)N3CCCCC3)c2)c2ccccc12	0	-2	5	-15	0
CCNC(=O)/C(=C\c1ccc2c(c1)OCO2)NC(=O)c1ccc(Br)cc1	-4	1	1	11	0
O=C1CC(SC2=NCCS2)C(=O)N1c1ccc(Br)cc1 (stereo not drawn)	-6	44*	4	-26	0
SMILES	D1 potentiator	D1 agonist	TRHR PAM	D1 antag	TRHR agonist
CCC(CC)C(=O)Nc1nc2c(s1)CC(C)CC2 (stereo not drawn)	-1	33*	1	-20	2
CN(C)C(=S)Nc1nc2ccccc2s1	-4	2	0	-30*	0
CN(C(=O)COC(=O)c1cccnc1Nc1ccccc1F)C1CCS(=O)(=O)C1 (stereo not drawn)	-2	0	-2	-31*	-2
CNc1nc(-c2ccc3c(c2)CCN3C(=O)c2ccccc2C)cs1	1	0	11	-6	-1
CC(OC(=O)c1ccc2c(=O)n3c(nc2c1)CCCCC3)C(=O)Nc1ccc(Cl)cn1 (stereo not drawn)	-3	0	-6	-2	-1
CCNc1nc2c(c(=O)n(C)c(=O)n2C)n1Cc1ccc(Cl)cc1	-2	8	0	-2	-2
CCCCN(C)CCNC(=O)c1ccc(Cn2c(=O)[nH]c3cc(OC)c(OC)cc3c2=O)cc1	0	-2	-2	0	2
CCc1ccc2c(CN(C)Cc3ccccc3OC)cc(=O)oc2c1	-6	3	0	-31*	-1
CC(=O)N1CCN(C(=O)CCc2c[nH]c3ccccc23)CC1	-12	0	0	-34*	1
COCCCNC(=O)c1c(NC(=O)Cc2coc3cc(C)ccc23)sc2c1CCCC2	0	1	3	-66*	0
Cc1cc(OCC(=O)Nc2ccncc2)ccc1Cl	-3	20	-14	-38*	0
O=C(Cn1c(=O)n(-c2ccc(Cl)cc2)c(=O)c2c3c(sc21)CCCCC3)Nc1cccc(Cl)c1	0	11	0	5	1
Cc1c(Cl)cccc1-n1nnc(-c2nc(-c3ccc4c(c3)OCO4)no2)c1C	-2	2	2	-10	0
Cc1cccc(NC(=O)c2ccc(-c3nc(CSc4ccccc4)c(C)o3)cc2)c1C	-1	7	-2	-6	1
CCCOc1ccccc1N1C(=O)CC(N(O)c2ccccc2)C1=O (stereo not drawn)	2	2	38*	13	0
C#Cc1ccc(CN2CCC(C(=O)Nc3ccc(Oc4ccccc4)nc3)CC2)cc1	-5	41*	3	-12	3
Cc1ccc2oc(C(=O)Nc3sc4c(c3C(=O)NCc3cccnc3)CCCC4)cc(=O)c2c1	-1	2	-1	-6	0
Cc1cc(NC(=O)C2CCCN(S(=O)(=O)c3cccc4nonc34)C2)ccc1Br (stereo not drawn)	0	2	-5	2	-1
Cc1cc2ncn(S(=O)(=O)N3CCCCC3)c2cc1C	-3	-1	-5	-33*	0
COc1cc2c(cc1OC)C1Cc3ccc(OC)c(OC)c3CN1CC2 (stereo not drawn)	-14	0	1	-74*	0
CC(CCc1ccccc1)NC(=O)CCc1cn(C)c2ccccc12 (stereo not drawn)	-1	0	1	-44*	-1
CCC(=O)C1=C(c2ccc(OC)c(OC)c2)N(C(=O)CC)n2c(CC)nnc2S1	0	0	-2	14	0
CCNC(=S)N1CCN(S(=O)(=O)/C=C/c2ccccc2)CC1	-1	0	40*	5	-1
